Common to all, as to assay type: functional
The target of assay [1] is Solute carrier family 2, facilitated glucose transporter member 1 (Homo sapiens) (UniProt P11166). Briefly: ST_JUDE_LEISH: Cytotoxicity at 2uM final concentration against transgenic Leishmania Mexicana promastigotes LmGLUT1 that are glucose transport deficient and complemented with the human glucose transporter GLUT1. Activity is measured by DNA content using SYBR green in vitro.

In assay [2] the target is Hexose transporter 1 (Plasmodium falciparum) (UniProt O97467). Briefly: ST_JUDE_LEISH: Cytotoxicity at 2uM final concentration against transgenic Leishmania Mexicana promastigotes LmPfHT that are glucose transport deficient and complemented with the Plasmodium falciparum hexose transporter. Activity is measured by DNA content using SYBR green in vitro.
Assay [3] concerns the target Glucose transporter (Leishmania mexicana) (UniProt O61059). Briefly: ST_JUDE_LEISH: Cytotoxicity at 2uM final concentration against transgenic Leishmania Mexicana promastigotes LmGT2 that are glucose transport deficient and complemented with the L. Mexicana glucose transporter 2. Activity is measured by DNA content using SYBR green in vitro.

SMILES strings stand for the structures.

Solute carrier family 2, facilitated glucose transporter member 1 (Homo sapiens), sequence (P11166 whole entry): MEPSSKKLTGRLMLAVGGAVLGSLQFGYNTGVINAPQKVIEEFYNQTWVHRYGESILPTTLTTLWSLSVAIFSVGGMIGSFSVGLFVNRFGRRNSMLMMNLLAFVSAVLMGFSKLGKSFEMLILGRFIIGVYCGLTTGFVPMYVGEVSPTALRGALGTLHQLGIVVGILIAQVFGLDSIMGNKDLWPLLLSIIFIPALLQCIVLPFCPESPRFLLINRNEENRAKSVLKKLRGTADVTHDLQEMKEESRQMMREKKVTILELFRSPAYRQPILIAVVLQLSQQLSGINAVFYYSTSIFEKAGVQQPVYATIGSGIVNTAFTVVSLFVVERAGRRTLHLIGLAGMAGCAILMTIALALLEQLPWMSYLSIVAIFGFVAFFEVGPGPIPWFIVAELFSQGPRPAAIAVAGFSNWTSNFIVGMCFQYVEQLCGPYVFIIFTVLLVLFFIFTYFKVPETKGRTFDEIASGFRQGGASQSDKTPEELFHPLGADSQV

Usually inhibition stands for the relative decrease from the control value, in per cent. Consider `COc1cc(Nc2nccc(Nc3ccc4c(C)n[nH]c4c3)n2)cc2ccccc12`, for which the inhibition in assay [1] was 5.04%; in assay [2], 2.79%; in assay [3], -0.29%.
As to `COc1ccc(-c2ccc(NC(=O)c3ccc(Cl)cc3)cc2)cc1CN1CCC(O)CC1`, the values for the inhibition in assay [1], in assay [2] and in assay [3] were 3.31%, 2.62% and 2.54%, respectively.
`O=C(/C=N/O)Nc1ccccc1[N+](=O)[O-]`: the results for the inhibition in assay [1], in assay [2] and in assay [3] were -1.31%, 0.8% and 0.39%, respectively.
The corresponding values for `O=C(Nc1ccc(-c2cncc(NCCCN3CCCC3)c2)cc1)c1ccccc1` are 1.36%, 1.48% and 1.55%.
In the same order, the values of `Cc1ccc2[nH]cc(/C=C/C(=O)NC3CCC(CCN4CCc5ccc(C#N)cc5CC4)CC3)c2c1` (stereo unspecified) are 0.83%, 4.1% and -2.82%.
For the compound `Cc1[nH]c(C)c(-c2ccc(OCc3cc(F)cc(F)c3)nc2)c(=O)c1Cl`, the inhibition in assay [1] is 5.4%; in assay [2], 4.58%; in assay [3] it was 2.08%.
The corresponding values for `CCNc1cc(C(=O)N[C@@H](Cc2ccccc2)[C@H](O)CN[C@@H]2CCc3ccccc32)cc(N2CCCC2=O)c1` are 10.5%, 2.63% and 2.15%.
The corresponding values for `CN(C)CCOc1cccc(NC(=O)Nc2ccc(-c3ccccc3)cc2)c1` are 2.67%, 1.78% and 1.53%.
The corresponding values for `COc1ccc(CN(C)CCOc2ccc(NC(=O)c3cccc4c(=O)cc(-c5ccccc5)[nH]c34)cc2)cc1OC` are 0.9%, 0.96% and 1.24%.
`COc1ccc(C2=[N+]([O-])c3ccccc3C2=O)cc1`: the results for the inhibition in assay [1], in assay [2] and in assay [3] were 0.97%, 0.24% and -0.74%, respectively.
For the compound `O=C(Nc1ccc(C(=O)N2CCN(CCN3CCN(c4cccc(C(F)(F)F)c4)CC3)CC2)cc1)c1ccc(OC(F)(F)F)cc1`, the inhibition in assay [1] is -1.35%; in assay [2], 0.14%; in assay [3], -2.39%.
In the same order, the values of `CCOc1ccc2[nH]c(-c3ccccc3)cc(=NN=Cc3ccncc3)c2c1` are 1.66%, 4.54% and -0.25%.
As for `NC(=O)c1ccc(C(=O)Nc2cccc(-c3cccc(-c4nc5cc(C(F)(F)F)ccc5[nH]4)c3)c2)cc1`, the inhibition in assay [1] was determined as 3.29%; in assay [2], 5.6%; in assay [3], 2.11%.
The corresponding values for `Oc1ccc2c(CNCCc3ccccc3)c(O)ccc2c1CNCCc1ccccc1` are 8.01%, 6.13% and 6.71%.
The corresponding values for `COc1ccc2nccc([C@@H](O)CN3CCC(NC(=O)C(c4ccsc4)N4CCN(c5ccccc5OC)CC4)CC3)c2c1` (stereo partly specified) are 1.93%, 1.41% and 0.49%.
In the same order, the values of `O=C(CN(c1cccc(C(F)(F)F)c1)S(=O)(=O)c1ccc(Cl)cc1)NCCC(c1ccccc1)c1ccccc1` are -0.18%, -0.47% and -2.89%.
As for `Cc1cc(NC(=O)Nc2ccc3nccc(N4CCN(C)CC4)c3c2)ccc1Br`, the inhibition in assay [1] was -0.1%; in assay [2], 1.48%; in assay [3], 1.15%.
For `COc1cc(NC(=O)/C=C/c2ccccc2OC(F)(F)F)cc(OCCN2CCCCC2)c1`, the inhibition was 2.6% in assay [1], 1.06% in assay [2] and 1.67% in assay [3].
The corresponding values for `Cc1ccc(S(=O)(=O)Nc2ccc(Nc3nccc(Nc4cccc5[nH]ncc45)n3)cc2)cc1` are 1.77%, 2.62% and 0.3%.
In the same order, the values of `Cc1[nH]c2ccc(O)cc2c1C1CCN(CCCCCNC(=O)/C=C/c2ccc(Cl)c(Cl)c2)CC1` are 0.59%, 0.7% and 0.96%.
`CCNc1cc(C(=O)N[C@@H](Cc2ccccc2)[C@H](O)CNC23CCC(CC2)C3)cc(N2CCCCS2(=O)=O)c1`: the inhibition in assay [1] was 0.79%; in assay [2], -1.58%; in assay [3] it was 3.19%.
The corresponding values for `Cc1nc(-c2ccc(-c3ccc(NC(=O)c4coc5ccc(N6CC(C)NC(C)C6)cc45)cc3)c(C)c2)no1` (stereo unspecified) are 3.42%, 5.16% and 6.24%.
Regarding `CC(=O)N[C@@H]1c2cc(C(C)=O)ccc2OC(C)(C)[C@@H]1O`, the inhibition in assay [1] was -0.93%; in assay [2] it was -0.7%; in assay [3] it was -0.73%.
In the case of `COc1cc(CN2CCC(CO)(Cc3cccc(C(F)(F)F)c3)CC2)c(Cl)cc1O`, the inhibition in assay [1] is 0.06%; in assay [2] it was -1.69%; in assay [3], -0.81%.
In the same order, the values of `NC1=NC2(CCCCC2)N(Cc2ccc(Cl)c(Cl)c2)C(N)=N1` are -1.03%, -0.28% and -0.42%.
The corresponding values for `Oc1c(C(Nc2nc3ccccc3s2)c2ccc(OC(F)F)cc2)ccc2cccnc12` (stereo unspecified) are 4.38%, 0.37% and -1.77%.
In the case of `COc1ccc2nccc([C@@H](O)CN3CCC(NCc4nc5ccc(F)cc5[nH]4)CC3)c2c1`, the inhibition in assay [1] is 2.34%; in assay [2], 1.93%; in assay [3], 2.2%.
The corresponding values for `N#Cc1cccc(Nc2nccc(NCC(O)c3ccc(C(F)(F)F)cc3)n2)c1` (stereo unspecified) are 3.05%, 3.09% and 0.03%.
In the same order, the values of `CC(C)CCn1c(Sc2ccc(C#N)c([N+](=O)[O-])c2)nnc1-c1ccccc1Cl` are 4.86%, 3.76% and 1.46%.
The corresponding values for `O=C1CCCN1CCCNCc1ccc(-c2cccc(-c3nc4cc(C(F)(F)F)ccc4[nH]3)c2)cc1` are 1.71%, -0.32% and -0.5%.
For `CCN(CC)CCCC(C)Nc1ccnc2[nH]c3ccccc3c12` (stereo unspecified), the inhibition in assay [1] was determined as 6.4%; in assay [2], 6.62%; in assay [3], 4.63%.
For `N=C(Nc1cccc(Cc2ccccc2)n1)Nc1ncccn1`, the values for the inhibition in assay [1], in assay [2] and in assay [3] were 2.06%, 1.79% and 1.88%, respectively.

Values taken from ChEMBL document CHEMBL3433997, “St. Jude Leishmania screening dataset” (2016).
